Design in all cases: scale not given: direction of the effect not stated beside the values
For experiment [1], the target named is Protein translocase subunit SecA (Escherichia coli (strain K12)) (UniProt P10408). Nature of the experiment: Assay to Identify E. coli SecA ATPase Inhibitors. The conditions noted are these: 30 µM. In kind it is functional.
For experiment [2], the target named is T1, Ubiquitin-activating enzyme e1, putative (Leishmania donovani (strain BPK282A1)) (UniProt E9BSI1).
T1 sequence (whole entry): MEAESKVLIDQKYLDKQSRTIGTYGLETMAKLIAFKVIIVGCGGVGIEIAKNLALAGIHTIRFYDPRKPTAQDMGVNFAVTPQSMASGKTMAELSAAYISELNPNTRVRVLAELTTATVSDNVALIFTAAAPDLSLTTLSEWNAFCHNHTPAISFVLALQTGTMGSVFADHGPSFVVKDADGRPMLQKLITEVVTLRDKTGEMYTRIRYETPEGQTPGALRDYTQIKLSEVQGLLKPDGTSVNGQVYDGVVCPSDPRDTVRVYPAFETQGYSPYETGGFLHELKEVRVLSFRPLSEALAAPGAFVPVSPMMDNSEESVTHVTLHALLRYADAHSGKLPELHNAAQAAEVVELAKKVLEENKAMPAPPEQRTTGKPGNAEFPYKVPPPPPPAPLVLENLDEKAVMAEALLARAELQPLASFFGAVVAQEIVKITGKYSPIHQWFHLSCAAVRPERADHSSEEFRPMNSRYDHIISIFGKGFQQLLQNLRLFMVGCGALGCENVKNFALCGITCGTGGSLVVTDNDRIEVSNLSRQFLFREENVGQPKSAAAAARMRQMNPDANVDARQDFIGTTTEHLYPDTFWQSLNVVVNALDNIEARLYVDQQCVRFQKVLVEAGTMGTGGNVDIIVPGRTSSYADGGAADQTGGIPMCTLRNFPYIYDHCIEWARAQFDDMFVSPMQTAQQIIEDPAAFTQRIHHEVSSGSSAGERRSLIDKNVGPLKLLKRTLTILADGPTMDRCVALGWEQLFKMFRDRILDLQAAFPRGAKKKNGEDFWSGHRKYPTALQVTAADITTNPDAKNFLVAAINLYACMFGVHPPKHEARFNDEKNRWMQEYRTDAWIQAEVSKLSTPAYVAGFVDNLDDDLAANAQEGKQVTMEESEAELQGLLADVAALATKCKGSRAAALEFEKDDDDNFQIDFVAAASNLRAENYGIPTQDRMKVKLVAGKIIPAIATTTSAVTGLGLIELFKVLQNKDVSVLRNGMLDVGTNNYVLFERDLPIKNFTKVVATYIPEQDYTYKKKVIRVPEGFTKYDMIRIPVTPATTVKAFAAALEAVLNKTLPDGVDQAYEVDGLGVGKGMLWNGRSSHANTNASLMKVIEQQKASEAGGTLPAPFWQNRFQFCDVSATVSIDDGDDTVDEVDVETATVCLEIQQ
Nature of the experiment: Leishmania donovani Ubiquitin Activating Enzyme (LdE1). It counts as functional. The conditions noted are these: 30 µM.

Experiment [3] deals with AMP-activated protein kinase, AMPK (Homo sapiens) (UniProt P54646+O43741+P54619+Q9UGJ0+Q9Y478+Q13131+Q9UGI9). Nature of the experiment: AMP-dependent Kinase enzyme assay. An in vitro enzyme assay that detects ADP turnover that is directly proportional to AMPK activity. This uses naive AMPK that is activated during the assay with MK-8722. In kind it is functional. The conditions noted are these: 30 µM.

For experiment [4], the target named is Sialic acid-binding Ig-like lectin 9 (Homo sapiens) (UniProt Q9Y336). Nature of the experiment: Hs-Siglec9 ALPHAscreen SOP 20170721. The note with it: 10 µM. (Bead proximity is the source of the signal in Alpha formats.)
Chain of Sialic acid-binding Ig-like lectin 9 (Homo sapiens) (Q9Y336 whole entry): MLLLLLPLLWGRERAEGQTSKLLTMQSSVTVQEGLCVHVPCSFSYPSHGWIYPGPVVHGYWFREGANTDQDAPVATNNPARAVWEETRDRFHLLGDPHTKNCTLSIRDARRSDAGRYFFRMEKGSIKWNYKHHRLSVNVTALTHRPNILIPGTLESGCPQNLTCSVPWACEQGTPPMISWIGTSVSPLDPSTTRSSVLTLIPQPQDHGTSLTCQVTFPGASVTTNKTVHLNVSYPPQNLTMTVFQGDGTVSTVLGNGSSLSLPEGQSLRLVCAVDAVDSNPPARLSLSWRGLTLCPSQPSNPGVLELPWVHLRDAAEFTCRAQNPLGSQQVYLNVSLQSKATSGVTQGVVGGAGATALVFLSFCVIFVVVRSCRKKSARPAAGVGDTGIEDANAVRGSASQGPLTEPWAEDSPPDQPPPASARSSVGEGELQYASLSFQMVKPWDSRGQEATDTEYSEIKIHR
For another experiment, the system named is Trypanosoma cruzi. Nature of the experiment: Trypanosoma cruzi phosphomannomutase and mannose-1-phosphate guanylyltransferase assay. It counts as functional. The conditions noted are these: 10 µM.
For experiment [5], the target named is T2, Arginase-2, mitochondrial (Homo sapiens) (UniProt P78540).
T2 sequence (whole entry): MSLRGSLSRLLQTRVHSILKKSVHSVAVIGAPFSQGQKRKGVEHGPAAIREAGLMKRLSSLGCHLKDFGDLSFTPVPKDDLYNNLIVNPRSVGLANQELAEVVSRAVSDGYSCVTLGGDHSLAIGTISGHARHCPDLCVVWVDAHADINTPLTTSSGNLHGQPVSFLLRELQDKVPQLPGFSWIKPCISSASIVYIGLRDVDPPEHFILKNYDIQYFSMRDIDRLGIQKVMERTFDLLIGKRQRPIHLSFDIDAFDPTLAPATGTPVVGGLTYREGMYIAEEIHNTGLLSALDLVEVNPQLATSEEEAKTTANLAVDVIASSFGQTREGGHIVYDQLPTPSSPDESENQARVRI
Nature of the experiment: in vitro enzyme assay to detect the production of urea directly proportional to the activity of Arginase II. Further: in the data most compounds retested in dose-response had high values. It counts as functional. The note with it: 33.3 µM.

In experiment [6] the target is T3, Proteasome subunit beta (Trypanosoma cruzi) (UniProt O96673).
T3 sequence (whole entry): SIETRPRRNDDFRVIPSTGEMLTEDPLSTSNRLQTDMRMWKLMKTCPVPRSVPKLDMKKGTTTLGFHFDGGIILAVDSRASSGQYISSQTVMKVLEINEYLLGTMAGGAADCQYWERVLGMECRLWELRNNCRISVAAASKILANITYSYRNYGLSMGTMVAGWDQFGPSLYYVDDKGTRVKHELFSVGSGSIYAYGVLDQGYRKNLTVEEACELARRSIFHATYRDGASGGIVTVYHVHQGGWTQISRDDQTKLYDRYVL
Nature of the experiment: Trypanosoma cruzi proteasome chymotrypsin-like activity (TcProtChymo) assay. Further: in the data most compounds retested in dose-response had high values. The note with it: 9.37 µM. In kind it is functional.

A further experiment is filed under the species Homo sapiens. Nature of the experiment: To identify inhibition of the IFN signalling (Jak-Stat) pathway via expression of an eGFP reporter gene under the control of an IFN-stimulated response element (ISRE) containing MxA promoter. In kind it is functional. The note with it: 30 µM. Background: A reporter such as luciferase makes a cellular process visible.

For experiment [7], the target named is T4, Tyrosyl-tRNA synthetase, putative (Trypanosoma cruzi (strain CL Brener)) (UniProt Q4DSP6).
T4 sequence (whole entry): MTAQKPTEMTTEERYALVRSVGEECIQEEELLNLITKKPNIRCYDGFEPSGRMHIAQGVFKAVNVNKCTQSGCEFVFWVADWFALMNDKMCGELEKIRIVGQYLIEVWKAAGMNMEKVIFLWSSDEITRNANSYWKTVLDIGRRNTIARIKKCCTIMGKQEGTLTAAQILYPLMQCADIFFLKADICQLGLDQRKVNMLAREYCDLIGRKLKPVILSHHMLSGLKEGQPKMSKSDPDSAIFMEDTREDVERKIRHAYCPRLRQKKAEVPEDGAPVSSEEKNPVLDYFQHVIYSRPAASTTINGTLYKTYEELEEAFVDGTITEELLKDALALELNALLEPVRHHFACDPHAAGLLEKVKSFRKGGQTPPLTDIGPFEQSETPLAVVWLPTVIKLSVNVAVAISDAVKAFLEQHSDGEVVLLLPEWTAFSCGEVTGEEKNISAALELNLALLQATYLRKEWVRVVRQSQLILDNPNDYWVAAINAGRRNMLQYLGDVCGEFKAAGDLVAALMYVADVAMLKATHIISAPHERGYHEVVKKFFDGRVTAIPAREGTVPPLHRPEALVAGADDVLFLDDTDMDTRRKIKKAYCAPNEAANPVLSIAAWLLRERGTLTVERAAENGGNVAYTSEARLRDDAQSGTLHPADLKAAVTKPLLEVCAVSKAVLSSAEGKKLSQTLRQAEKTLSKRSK
Nature of the experiment: Trypanosoma cruzi tyrosyl tRNA synthetase (TcYRS) _High Tyrosine SOP. Further: in the data most compounds retested in dose-response had high values. It counts as functional. The conditions noted are these: 30 µM.

Experiment [8] deals with T4, Tyrosyl-tRNA synthetase, putative (Trypanosoma cruzi (strain CL Brener)). Nature of the experiment: Trypanosoma cruzi tyrosyl tRNA synthetase (TcYRS) SOP. It counts as functional. The note with it: 30 µM.
Experiment [9] concerns the target Chromo domain-containing protein 1 (Saccharomyces cerevisiae (strain ATCC 204508 / S288c) (Baker's yeast)) (UniProt P32657). Nature of the experiment: ScCHD-1 Enzyme Inhibition Assay. Further: in the data most compounds retested in dose-response had high values. In kind it is functional. The conditions noted are these: 30 µM.

SMILES strings stand for the structures. For some of these results: Entries with a potency or affinity are not part of this list.

Chain of Chromo domain-containing protein 1 (Saccharomyces cerevisiae (strain ATCC 204508 / S288c) (Baker's yeast)) (P32657 whole entry, the tested form may be a part): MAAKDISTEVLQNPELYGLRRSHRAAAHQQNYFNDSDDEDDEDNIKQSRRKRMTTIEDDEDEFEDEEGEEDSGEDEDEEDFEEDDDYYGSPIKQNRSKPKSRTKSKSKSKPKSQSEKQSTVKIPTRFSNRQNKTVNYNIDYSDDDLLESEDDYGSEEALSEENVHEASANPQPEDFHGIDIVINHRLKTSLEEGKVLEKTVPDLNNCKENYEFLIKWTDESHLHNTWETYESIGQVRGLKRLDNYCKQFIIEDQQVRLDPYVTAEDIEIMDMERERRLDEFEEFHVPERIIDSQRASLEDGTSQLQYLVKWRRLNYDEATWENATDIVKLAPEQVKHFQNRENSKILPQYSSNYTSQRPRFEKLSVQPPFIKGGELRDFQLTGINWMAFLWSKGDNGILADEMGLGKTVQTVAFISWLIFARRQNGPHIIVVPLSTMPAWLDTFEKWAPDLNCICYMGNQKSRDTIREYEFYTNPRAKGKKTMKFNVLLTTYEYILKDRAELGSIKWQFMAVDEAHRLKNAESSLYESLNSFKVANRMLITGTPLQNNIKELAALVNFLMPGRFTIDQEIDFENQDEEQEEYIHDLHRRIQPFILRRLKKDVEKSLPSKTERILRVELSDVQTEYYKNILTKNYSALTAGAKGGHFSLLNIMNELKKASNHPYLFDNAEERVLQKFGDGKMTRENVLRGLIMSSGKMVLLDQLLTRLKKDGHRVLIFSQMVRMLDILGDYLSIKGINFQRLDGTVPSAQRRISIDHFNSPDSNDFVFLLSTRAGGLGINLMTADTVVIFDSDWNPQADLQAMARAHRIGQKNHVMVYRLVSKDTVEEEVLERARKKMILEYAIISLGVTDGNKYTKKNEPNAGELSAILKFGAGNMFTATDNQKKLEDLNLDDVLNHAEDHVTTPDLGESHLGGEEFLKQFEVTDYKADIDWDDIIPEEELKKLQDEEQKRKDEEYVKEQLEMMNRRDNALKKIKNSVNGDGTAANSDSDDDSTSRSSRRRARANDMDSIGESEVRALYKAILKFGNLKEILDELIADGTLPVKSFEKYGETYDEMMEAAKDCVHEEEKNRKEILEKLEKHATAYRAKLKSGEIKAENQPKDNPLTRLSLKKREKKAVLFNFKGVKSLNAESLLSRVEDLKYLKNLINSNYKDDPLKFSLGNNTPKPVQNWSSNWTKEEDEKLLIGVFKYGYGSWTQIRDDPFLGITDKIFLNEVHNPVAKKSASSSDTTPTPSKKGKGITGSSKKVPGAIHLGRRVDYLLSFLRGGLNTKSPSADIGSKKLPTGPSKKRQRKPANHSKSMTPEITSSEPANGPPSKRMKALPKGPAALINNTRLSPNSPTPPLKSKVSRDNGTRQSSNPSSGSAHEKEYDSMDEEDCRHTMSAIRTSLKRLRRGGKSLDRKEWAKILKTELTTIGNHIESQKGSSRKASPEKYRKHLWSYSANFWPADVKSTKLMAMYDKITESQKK
Chain of Protein translocase subunit SecA (Escherichia coli (strain K12)) (P10408 whole entry): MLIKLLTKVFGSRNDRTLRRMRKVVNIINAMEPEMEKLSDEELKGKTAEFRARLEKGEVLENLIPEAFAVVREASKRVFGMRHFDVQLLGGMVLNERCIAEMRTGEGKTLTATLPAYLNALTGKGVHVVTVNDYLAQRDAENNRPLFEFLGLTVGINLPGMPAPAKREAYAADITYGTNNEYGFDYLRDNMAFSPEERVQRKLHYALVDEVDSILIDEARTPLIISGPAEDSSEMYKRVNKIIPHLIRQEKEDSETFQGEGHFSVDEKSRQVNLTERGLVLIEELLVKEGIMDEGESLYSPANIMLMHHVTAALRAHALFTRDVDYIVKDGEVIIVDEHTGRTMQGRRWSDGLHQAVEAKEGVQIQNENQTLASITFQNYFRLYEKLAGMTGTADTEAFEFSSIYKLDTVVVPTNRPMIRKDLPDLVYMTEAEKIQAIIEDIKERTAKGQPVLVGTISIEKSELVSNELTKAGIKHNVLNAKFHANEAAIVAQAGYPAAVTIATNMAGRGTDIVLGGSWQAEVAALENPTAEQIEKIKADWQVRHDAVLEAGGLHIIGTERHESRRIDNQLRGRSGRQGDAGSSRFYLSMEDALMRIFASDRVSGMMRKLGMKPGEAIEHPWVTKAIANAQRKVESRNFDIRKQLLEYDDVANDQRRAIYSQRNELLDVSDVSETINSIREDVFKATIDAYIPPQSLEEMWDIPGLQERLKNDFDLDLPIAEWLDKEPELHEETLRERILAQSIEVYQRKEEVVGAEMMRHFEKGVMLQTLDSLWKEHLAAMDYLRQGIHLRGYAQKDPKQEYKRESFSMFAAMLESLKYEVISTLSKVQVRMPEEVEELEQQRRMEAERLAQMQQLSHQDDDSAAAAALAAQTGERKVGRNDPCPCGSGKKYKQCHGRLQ

As for `O=C(CCc1ccsc1)N1CCC(Cc2ccc(CO)cc2)C1` (stereo unspecified), the Percent Effect in [1] was 2.19%; in [2] it was 4.17%; in experiment [3] it was -0.478%; in experiment [4] it was -3.78%; in the experiment with Trypanosoma cruzi, -6.9%; in experiment [5] it was 3.53%. The Percent Effect is 12.5% in [6]; -1.24% in the experiment filed under Homo sapiens; 3.16% in experiment [7]; 7.69% in experiment [8]; -1.32% in experiment [9].

On to `COc1c(CNCc2ccc(N(C)C)nc2)c(C(C)C)nn1C`, for which the Percent Effect is -3.16% in experiment [1]; 13.2% in [2]; -3.28% in experiment [3]; 6.83% in experiment [4]; 6.39% with Trypanosoma cruzi; 4.6% in experiment [5]. Besides, the Percent Effect in experiment [6] is 6.01%; in the experiment listed under Homo sapiens, 13.5%; in experiment [7] it was 5.39%; in [8] it was 17.1%; in [9] it was -12.6%.

Consider `CC(C)c1nc(C2CCCN2C(=O)c2nccnc2N)no1` (stereo unspecified), for which the Percent Effect is -6.3% in [1]; 16.2% in experiment [2]; -11% in experiment [3]; 23.1% in [4]; 4.18% in the experiment with Trypanosoma cruzi; -4.99% in experiment [5]. Moreover, the Percent Effect is 6.1% in [6]; 12.1% in the experiment listed under Homo sapiens; 6.93% in [7]; 23.2% in experiment [8]; -5.79% in experiment [9].

Turning to `O=C1COc2cc(C(=O)NS(=O)(=O)c3ccccc3F)ccc2N1`, the Percent Effect in experiment [1] was -1.86%; in experiment [2], 2.63%; in experiment [3], 3.61%; in [4] it was -9.82%; with Trypanosoma cruzi, -3.46%; in [5], -3.6%. The Percent Effect in experiment [6] is 5.16%; in the experiment filed under Homo sapiens, -3.9%; in experiment [7], -4.43%; in [8], -11.1%; in experiment [9] it was 2.83%.

With `O=C(c1cc(COc2ccc3c(c2)OCO3)[nH]n1)N1CCCC1`, the Percent Effect in [1] is -4.35%; in experiment [2] it was -5.48%; in [3], 4.54%; in experiment [4], 2.19%; in the experiment on Trypanosoma cruzi, -5.56%; in experiment [5] it was 4.39%. The Percent Effect was 21.7% in experiment [6]; 14.2% in the experiment filed under Homo sapiens; 3.12% in experiment [7]; 6.17% in experiment [8]; -1.77% in experiment [9].

As to `Cn1cc(-c2cnc(N3CCOCC3)nc2)cc1C(=O)NCCO`, the Percent Effect is -0.798% in experiment [1]; 5.33% in experiment [2]; 1.84% in experiment [3]; -0.344% in experiment [4]; -8.86% with Trypanosoma cruzi; 5.83% in [5]. Also, the Percent Effect in experiment [6] was 8.37%; in the experiment filed under Homo sapiens it was -3.42%; in [7] it was 0%; in experiment [8], 6.41%; in experiment [9], -7.59%.

Regarding `COCCn1ccc2cc(NC(C)=O)ccc21`, the Percent Effect is -8.18% in experiment [1]; 23.7% in [2]; -9.22% in [3]; 7.23% in experiment [4]; 1.46% in the experiment on Trypanosoma cruzi; -9.47% in experiment [5]. Besides, the Percent Effect in experiment [6] is 16.4%; in the experiment listed under Homo sapiens, -6.07%; in experiment [7], 4.25%; in experiment [8], 10.4%; in [9], -9.21%.

In the case of `Cc1nc(N2CCCC2)nc2c1CN(C(C)C)CC2`, the Percent Effect in [1] was -5.79%; in experiment [2] it was 21.3%; in [3], -1.49%; in experiment [4], 4.47%; in the experiment with Trypanosoma cruzi, 3.28%; in experiment [5], -51.8%. For the same molecule, the Percent Effect in experiment [6] is 1.71%; in the experiment filed under Homo sapiens it was -7.95%; in experiment [7] it was 6.25%; in experiment [8], 17.5%; in experiment [9], -11.2%.

Regarding `CCN1CCN(C2CCN(Cc3noc(C)n3)CC2)C1=O`, the Percent Effect in experiment [1] was -5.08%; in experiment [2] it was 25.3%; in experiment [3] it was -3.66%; in [4] it was -5.18%; with Trypanosoma cruzi, 1.98%; in [5], 0.38%. For the same molecule, the Percent Effect in experiment [6] is 5.16%; in the experiment filed under Homo sapiens it was -0.161%; in [7], 7.39%; in experiment [8], 21.5%; in experiment [9], -6.23%.

As to `O=C(NCCCOCC1CCCO1)c1cccnc1N1CCCC1` (stereo unspecified), the Percent Effect was -2.67% in experiment [1]; 5.41% in experiment [2]; 4.06% in experiment [3]; -10.2% in experiment [4]; -2.93% in the experiment on Trypanosoma cruzi; 0.833% in experiment [5]. In addition, the Percent Effect was 14.3% in [6]; -4.98% in the experiment filed under Homo sapiens; 9.9% in experiment [7]; -3.66% in experiment [8]; 6.21% in [9].

Take `CC(=O)Nc1nc(C2CCN(C(C)=O)CC2)cs1`: the Percent Effect in experiment [1] is 0.424%; in [2] it was 8%; in experiment [3] it was 6.04%; in [4], -0.593%; with Trypanosoma cruzi it was -4.33%; in experiment [5], 0.699%. Further, the Percent Effect in experiment [6] was 11.2%; in the experiment listed under Homo sapiens it was 4.06%; in experiment [7] it was 6.38%; in experiment [8], 6.41%; in [9], -3.5%.

Source of the values: ChEMBL document CHEMBL3988442, “University of Dundee, Small-Polar-MMV Screening Library” (2021).
